test system: E18 rat cortical neuron-glia co-culture; assay: fiber score / MBP score (myelination specific beyond OL differentiation) (ratio); higher = more myelination-specific MBP alignment; settings: 5 µM; treatment time: 8 days (DIV5-DIV13)
Summary of the method: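 Papain-dissociated primary E18 rat cortical co-cultures, plated at 20,000 cells/well on poly-d-lysine/laminin 96-well plates, were exposed to library compounds at 1 or 5 µM in myelination medium between DIV5 and DIV13. Following fixation in 4 % paraformaldehyde, cultures were stained for MBP, Olig2 and DAPI, and four 10X fields per well were analysed in duplicate wells. Values are the ratio of fiber score (continuous MBP fiber length per Olig2+ nucleus) to MBP score (thresholded MBP area × intensity per Olig2+ nucleus).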

Question: With O=C(c1ccc(OCCN2CCCCC2)cc1)c1c(-c2ccc(O)cc2)sc2cc(O)ccc12 [Raloxifene] as the molecule, how does the “fiber score / MBP score” value read?
Answer: Its value is 0.788.

Question: C[C@@H]1O[C@@H](OC[C@H]2O[C@@H](Oc3c(-c4ccc(O)c(O)c4)oc4cc(O)cc(O)c4c3=O)[C@H](O)[C@@H](O)[C@@H]2O)[C@H](O)[C@H](O)[C@H]1O [Rutin] was tested. Which “fiber score / MBP score” value did it give?
Answer: Its value is 0.905.

Question: Which “fiber score / MBP score” value does the source give for OCc1cccnc1 [Nicotinyl Alcohol] here?
Answer: The value was 0.687.

Question: How did the “fiber score / MBP score” value turn out when CC(C)(C)NCC(O)COc1cccc2c1CC(O)C(O)C2 (stereo unspecified) [Nadolol] was run?
Answer: Its value is 0.949.

Question: With Cc1c(OCC(F)(F)F)ccnc1C[S+]([O-])c1nc2ccccc2[nH]1 (stereo unspecified) [Lansoprazole] as the molecule, how does the “fiber score / MBP score” value read?
Answer: The value was 1.37.

Question: CCCSc1ccc2[nH]c(NC(=O)OC)nc2c1 [Albendazole] was tested. Which “fiber score / MBP score” value did it give?
Answer: Its value is 0.0787.

Question: With Cc1nc2n(c(=O)c1CCN1CCC(c3noc4cc(F)ccc34)CC1)CCCC2 [Risperidone] as the molecule, how does the “fiber score / MBP score” value read?
Answer: Its value is 0.565.

Question: Which “fiber score / MBP score” value does the source give for C#C[C@]1(OC(C)=O)CC[C@H]2[C@@H]3CCC4=CC(=O)CC[C@@H]4[C@H]3CC[C@@]21C [Norethisterone acetate] here?
Answer: The value was 0.989.

Question: With CC(C)Oc1ccc2c(=O)c(-c3ccccc3)coc2c1 [Ipriflavone] as the molecule, how does the “fiber score / MBP score” value read?
Answer: Its value is 0.957.

Question: With Cc1[nH]cnc1CN1CCc2c(c3ccccc3n2C)C1=O [Alosetron] as the molecule, how does the “fiber score / MBP score” value read?
Answer: The value was 0.974.

Question: For NC[C@H](O)c1ccc(O)c(O)c1 [Norepinephrine], which “fiber score / MBP score” value is on record?
Answer: Its value is 0.756.

Question: Which “fiber score / MBP score” value does the source give for CCOC(=O)OC(C)OC1=C(C(=O)Nc2ccccn2)N(C)S(=O)(=O)c2ccccc21 (stereo unspecified) [Ampiroxicam] here?
Answer: The value was 1.01.

Question: With CCCCC(=O)N(Cc1ccc(-c2ccccc2-c2nnn[nH]2)cc1)[C@H](C(=O)O)C(C)C [Valsartan] as the molecule, how does the “fiber score / MBP score” value read?
Answer: The value was 0.655.

Question: For CC1=C(C(=O)O)N2C(=O)[C@@H](NC(=O)[C@H](N)c3ccccc3)[C@H]2SC1 [Cephalexin], which “fiber score / MBP score” value is on record?
Answer: The value was 0.986.

Question: With O=c1[nH]cnc2c1ncn2[C@H]1CC[C@@H](CO)O1 [2',3'-Dideoxyinosine] as the molecule, how does the “fiber score / MBP score” value read?
Answer: The value was 0.869.

Question: Which “fiber score / MBP score” value does the source give for CC(C)NCC(O)c1ccc(NS(C)(=O)=O)cc1 (stereo unspecified) [Sotalol] here?
Answer: The value was 0.499.

Question: Which “fiber score / MBP score” value does the source give for Nc1nc(N)c2nc(-c3ccccc3)c(N)nc2n1 [Triamterene] here?
Answer: The value was 1.62.

Question: How did the “fiber score / MBP score” value turn out when OCc1cc(C(O)CNCCCCCCOCCCCc2ccccc2)ccc1O (stereo unspecified) [Salmeterol] was run?
Answer: The value was 0.0809.

Question: With COc1cc(C[C@@H](CO)[C@H](CO)Cc2ccc(O)c(OC)c2)ccc1O [Secoisolariciresinol] as the molecule, how does the “fiber score / MBP score” value read?
Answer: The value was 0.777.

Question: How did the “fiber score / MBP score” value turn out when C#C[C@]1(O)CC[C@H]2[C@@H]3CCC4=CC(=O)CC[C@@H]4[C@H]3CC[C@@]21C [Norethindrone] was run?
Answer: Its value is 0.877.

Question: How did the “fiber score / MBP score” value turn out when C[C@](N)(Cc1ccc(O)c(O)c1)C(=O)O [Methyldopa] was run?
Answer: Its value is 0.884.

Question: Which “fiber score / MBP score” value does the source give for O=C1CC[C@@H](C(=O)N2CSC[C@H]2C(=O)O)N1 [Pidotimod] here?
Answer: The value was 0.881.

Question: With COCCCC/C(=N\OCCN)c1ccc(C(F)(F)F)cc1 [Fluvoxamine] as the molecule, how does the “fiber score / MBP score” value read?
Answer: Its value is 0.487.

Question: With CN1CCC(=C2c3ccccc3C=Cc3ccccc32)CC1 [Cyproheptadine] as the molecule, how does the “fiber score / MBP score” value read?
Answer: The value was 0.686.

Question: Which “fiber score / MBP score” value does the source give for CNNCc1ccc(C(=O)NC(C)C)cc1 [Procarbazine] here?
Answer: The value was 1.09.

Question: With CN(C)CCC=C1c2ccccc2CCc2ccccc21 [Amitriptyline] as the molecule, how does the “fiber score / MBP score” value read?
Answer: The value was 1.22.

Question: With C[C@]12C[C@H](O)[C@H]3[C@@H](CCC4=CC(=O)CC[C@@]43C)[C@@H]1CC[C@@H]2C(=O)CO [Corticosterone] as the molecule, how does the “fiber score / MBP score” value read?
Answer: Its value is 0.702.

Question: Which “fiber score / MBP score” value does the source give for CN1C(=O)CC[C@H]1c1cccnc1 [Cotinine] here?
Answer: Its value is 0.723.

Question: Which “fiber score / MBP score” value does the source give for CN(C)c1nc(N(C)C)nc(N(C)C)n1 [Altretamine] here?
Answer: Its value is 0.901.

Question: S=c1[nH]cnc2nc[nH]c12 [Mercaptopurine] was tested. Which “fiber score / MBP score” value did it give?
Answer: The value was 0.41.

Question: Which “fiber score / MBP score” value does the source give for Cc1ncc([N+](=O)[O-])n1CC(C)O (stereo unspecified) [Secnidazole] here?
Answer: The value was 0.618.
